# ssDAF12 agonist: S. stercoralis DAF-12 activation, primary screen. 370,000 tested, 1% active. activation, % at 6.8 µM. AID 652126. HEK293 ssDAF-12/GRIP1 lit1-tk-luc reporter, luminescence; % of 3 µM dafachronic acid response;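 active means activation above the mean over all tested compounds plus 3 SD, cut at about 0.9% in these data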;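 further: 0% = DMSO-only wells and 100% = 3 µM delta7-dafachronic acid wells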
# DAX1 inh-1: DAX1 (NR0B1) inhibition, primary screen. HEK293T StAR-luciferase reporter, SF-1/DAX-1 repression relief. inhibition, % at 6.8 µM. 370,000 tested, 1.1% active. AID 652010;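 active means inhibition above the mean over all tested compounds plus 3 SD, cut at about 3.6% in these data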;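 further: 0% = DAX-1 cells with DMSO and 100% = cells lacking DAX-1 with DMSO; higher inhibition means more luminescence from relief of DAX-1 repression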
# DAX1 inh-2: inhibitors of human orphan nuclear receptor DAX1 (NR0B1) | HEK293 Gal4-DAX1 luciferase reporter, luminescence | inhibition, % at 6.75 µM | 340,000 tested, 0.99% active | AID 504766;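 active means inhibition above the mean over all tested compounds plus 3 SD, cut at about 4.2% in these data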;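 further: 0% = DAX1-transfected cells with DMSO and 100% = empty-vector control cells with DMSO; inhibition shows as a rise in luminescence from relieved DAX1 repression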
# Target sequence (P51843 207-470 limits assumed): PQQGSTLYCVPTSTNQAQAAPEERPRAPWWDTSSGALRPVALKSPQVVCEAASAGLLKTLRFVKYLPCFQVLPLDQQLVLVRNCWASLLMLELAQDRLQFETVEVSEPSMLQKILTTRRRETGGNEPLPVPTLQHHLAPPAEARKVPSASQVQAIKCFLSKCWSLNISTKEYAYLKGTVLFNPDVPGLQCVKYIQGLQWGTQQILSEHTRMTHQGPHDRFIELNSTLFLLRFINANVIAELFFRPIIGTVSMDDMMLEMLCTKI
# hcDAF-12 act: activators of H. contortus DAF-12 nuclear receptor; HEK293 hcDAF-12 lit1-tk-luc reporter, luminescence; 0% DMSO, 100% Δ7-dafachronic acid; activation, % at 6.8 µM; 370,000 tested, 1.4% active;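 active means activation above the mean of all tested compounds plus 3 SD, cut at about 5.5% in these data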;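 further: 100% = response to 3 µM Δ7-dafachronic acid high control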
# hgDAF12 agonist: hgDAF-12 agonism, primary luciferase screen | 370,000 tested, 1.8% active | HEK293 GAL4-hgDAF12 UAS-luciferase reporter, agonist luminescence; normalized to butyrate control | AID 687014 | activation, % at 6.8 µM;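 active means activation above a cutoff set at the mean of all screened compounds plus 3 SD, cut at about 10% in these data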;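 further: 0% = DMSO wells and 100% = sodium butyrate wells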
# DAX1 inh confirm: NR0B1 (human) inhibition, confirmation | HEK293T StAR-promoter luciferase reporter, SF-1/DAX-1 repression | inhibition, % at 6.8 µM | shares compounds with DAX1 inh-1 | 2,400 tested, 87% active;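 active means inhibition above the average of every tested compound plus 3 SD, cut at about 3.8% in these data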;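 further: 0% = DAX-1 cells with DMSO and 100% = no DAX-1 control cells with DMSO; active compounds raise luminescence by relieving repression of the StAR reporter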
# SF1 mutant ctr: counter-screen for DAX1 inhibitors: nonselective inhibitors with SF-1 AF2 mutant; shares compounds with DAX1 inh-1; HEK293 StAR-luciferase, luminescence; inhibition, % at 6.8 µM; 2,400 tested, 78% active; AID 652136;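 active means inhibition above the mean of all tested compounds plus 3 SD, cut at about 3% in these data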;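 further: 0% = DAX-1 transfected cells with DMSO and 100% = cells without DAX-1 with DMSO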
# The depositor's hits bear a star; . = not tested or not shown. Rows were chosen to be rich in hits. Some 4.1% of all compounds tested hit in one or more screens of this group.
SMILES,ssDAF12 agonist,DAX1 inh-1,DAX1 inh-2,hcDAF-12 act,hgDAF12 agonist,DAX1 inh confirm,SF1 mutant ctr
C[C@H](NC(=O)c1cc2cc(Cl)ccc2n1C)C(=O)N1CCC(C(=O)O)CC1,-1,0,1,-1,-4,.,.
Cc1ccc2nc(-c3ccc(Cl)cc3)c(Cc3ccccc3C(F)(F)F)n2c1,-1,7.7*,.,2,12*,3.7*,3.7*
O=C(NCc1cccc(Cl)c1)c1ccc(-c2cccnc2)c2ccoc12,-2,0,.,-2,-2,.,.
COC(=O)CSc1nc2cc(C)ccc2cc1C#N,1.2*,5.0*,4.4*,5,12*,18*,9.3*
O=C1CC(NS(=O)(=O)c2cccnc2)CN1c1ccc(F)cc1 (centres undefined),-1,3.9*,0,0,0,.,.
O=C(Nc1nccs1)c1csc([C@H]2C[C@H](O)[C@@H](CO)O2)n1,1,4.9*,.,4,10,5.9*,3.0*
CCn1c(C)nc2cc(-c3nc4n(n3)Cc3ccccc3-4)ccc21,.,.,-7,.,.,.,.
O=C(Nc1ccc(Br)cc1)NC1CCCCCCC1,0,5.1*,2,1,11*,9.1*,6.0*
COC(=O)c1ccc(NC(=O)C(=O)c2cccn2C)cc1,0,6.9*,-3,5,18*,15*,7.3*
COc1ccc(C=C2CCc3ccccc3C2=O)cc1,0,6.6*,.,3,2,7.2*,-6
O=C(NCCc1c[nH]c2ccccc12)C(=O)NCC1OCCCN1S(=O)(=O)c1ccc(F)cc1 (centres undefined),-1,-1,-1,-1,-4,.,.
CCCCC(=O)N1CCN(c2nc3ccc(F)cc3s2)CC1,-1,5.2*,0,2,5,3,3.8*
CCCCCCNC(=O)C1CSCCS(=O)(=O)N1Cc1ccccc1 (centres undefined),-1,0,.,-4,0,.,.
C[C@@H]1NC(=O)[C@H]2C[C@@]3(c4ccccc4)c4ccccc4N[C@H]3N2C1=O,-1,-1,.,-1,3,.,.
COC(=O)C1CN(Cc2ccccc2)CCS(=O)(=O)N1Cc1ccccc1 (centres undefined),-1,0,.,-1,2,.,.
O=C(NCCCn1ccnc1)Nc1ccc(Cl)cc1,-1,0,2,-1,1,.,.
CN1C(=O)c2cc(NS(=O)(=O)c3cccc(F)c3)ccc2OC[C@@H]2O[C@H](CC(=O)O)CC[C@H]21,0,1,.,-1,4,.,.
COc1ccc(CCNC(=O)c2cccn2C)cc1,-1,6.3*,4,5,9,7.8*,6.5*
COC(=O)C/C=C/[C@H](C)[C@@H](NC(=O)C(F)(F)F)c1ccccc1Br,-1,0,.,-2,0,.,.
Cc1ccc(OCc2cc(C(=O)N(CCO)Cc3cccs3)no2)cc1C,0,5.1*,3,5,7,6.1*,3.7*
COC(=O)C1CCCN(C(=O)C2CCN(S(=O)(=O)c3ccc([N+](=O)[O-])cc3)CC2)C1 (centres undefined),-2,-2,.,-1,1,.,.
Cc1ccc(CONC(=O)c2ccc(C)cc2)cc1,1,5.9*,3,1,9,5.9*,3.5*
Cc1c(C(=O)Nc2ccccn2)sc2nc3n(c(=O)c12)CCC3,0,8.8*,1,5,7,9.8*,6.1*
CN(CCCOC(=O)c1cccs1)C1CN(Cc2cn(Cc3ccccc3Cl)nn2)S(=O)(=O)C1 (centres undefined),-1,-1,.,-2,1,.,.
NC(=O)c1c(N)[nH]c(C(=O)c2ccccc2)c1-c1ccccn1,-1,.,.,-1,0,.,.
SMILES,ssDAF12 agonist,DAX1 inh-1,DAX1 inh-2,hcDAF-12 act,hgDAF12 agonist,DAX1 inh confirm,SF1 mutant ctr
Cc1ccc(OCc2cc(C(=O)N3CCN(C4CCCCC4)CC3)no2)cc1C,-1,6.4*,2,2,4,6.5*,4.1*
COC(=O)c1cn(CCOc2ccccc2OC)c2ccccc12,-2,-1,-2,-2,-3,.,.
CCC[C@H]1[C@@H](NC(=O)C(c2ccccc2)c2ccccc2)CC[C@@]23CCCN2C(=O)CCC[C@@H]13,-2,.,.,-2,0,.,.
Cc1ccc(C(=O)N2c3ccccc3CC2C)o1 (centres undefined),0,5.4*,1,3,13*,7.5*,6.5*
O=C(Nc1ccc(C(=O)c2ccccc2)cc1)c1ccccc1,-1,1,1,0,11*,.,.
O=C(CNC(=O)c1cccc(S(=O)(=O)N2CCc3ccccc32)c1)Nc1ccc(F)c(F)c1F,-1,-1,-1,-1,-6,.,.
COC(=O)[C@]12C[C@H](CC(=O)NCc3ccc(OC)c(OC)c3)C(=O)N(Cc3ccco3)C1=C[C@H](COCc1ccccc1)O[C@@H]2C,-1,1,.,-1,2,.,.
COc1ccc(C(CNC(=O)c2cccc(Br)c2)N2CCCC2)cc1 (centres undefined),-1,1,0,0,2,.,.
COc1ccc(-n2c(C)cc(/C=C3\SC(=S)NC3=O)c2C)cc1,-1,0,2,0,0,.,.
CCOC(=O)CC[C@@]1(C(=O)OCC)C[C@@H](CC(=O)NCCc2ccccc2OC)C(=O)N2CCCC=C21,-1,-1,.,-1,-3,.,.
Cc1ccn2c(C(=O)N/N=C\c3cccs3)c(C)nc2c1,-1,0,1,0,1,.,.
O=[N+]([O-])c1ccc(C=NN2CCCCCC2)cc1,0,6.7*,5.6*,4,10,6.9*,5.7*
O=C(N/N=C/c1cc(Br)c(O)c(Br)c1)c1cc2c(ccc3ccccc32)o1,0,5.2*,-1,-1,4,3,1
COC(=O)c1ccc(COc2ccc3ccc(=O)oc3c2)o1,-1,0,1,1,0,.,.
O=C(NCCN1C(=O)C2C3C=CC(C3)C2C1=O)Nc1ccccc1 (centres undefined),-2,2,0,-1,1,.,.

# Screening data: PubChem, The Scripps Research Institute Molecular Screening Center
